Test results as given in PubChem BioAssay (NCI).
About 83,000 compounds went through this panel and 20% of them were active in at least one assay; those are over-represented in the sample as a whole.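 A percent growth of 40 corresponds to 60% growth inhibition; 0 means no net growth; -100 means all cells died. Active threshold: below 10.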 Calls of active or inactive are those of the source.

What was measured:
Experiment in all cases: NCI-60 one-dose screen, 48 h (100 = growth as untreated, 0 = no growth, -100 = all killed)
Conditions in all cases: 10 µM unless noted
[1] = system: SK-MEL-2 melanoma
[2] = system: EKVX NSCLC
[3] = system: SN12C renal
[4] = system: UO-31 renal
[5] = system: TK-10 renal
[6] = system: ACHN renal
[7] = system: A498 renal
[8] = system: CCRF-CEM leukemia
[9] = system: MOLT-4 leukemia
[10] = system: SR leukemia
[11] = system: RPMI-8226 leukemia
[12] = system: OVCAR-8 ovarian
[13] = system: OVCAR-5 ovarian
[14] = system: OVCAR-4 ovarian
[15] = system: SK-OV-3 ovarian
[16] = system: IGROV1 ovarian
[17] = system: HS 578T breast
[18] = system: NCI/ADR-RES ovarian
[19] = system: OVCAR-3 ovarian
[20] = system: CAKI-1 renal

Measured: growth

COc1ccc([C@H]2[C@H](O)C(=O)N2c2cc(OC)c(OC)c(OC)c2)cc1F
active: [1] -43.3% | [7] -26.1% | [10] 9.35% | [12] -15% | [17] 3.89% | [18] 8.51%
inactive: [2] 44.7% | [3] 27.3% | [4] 34.2% | [5] 86.2% | [6] 24.6% | [8] 17.9% | [9] 15.2% | [11] 26.9% | [13] 27.7% | [14] 67.7% | [15] 30.1% | [16] 19.2%

O=C(NCc1ncc[nH]1)c1ccc(-c2nc3ccc4[nH]ncc4c3c3c2CCCC3)cc1
inactive: [2] 47.9% | [3] 10.5% | [4] 51.6% | [6] 42% | [11] 45% | [12] 16.1% | [13] 62.1% | [14] 14.5% | [18] 90.2%
active: [1] -32.6% | [5] -2.79% | [7] -13.7% | [9] -23.5% | [10] -52.6% | [15] -16.8% | [16] 3.6% | [19] 3.38% | [17] -12.8%

O=C(NCCN1CCCC1)c1ccc(-c2nc3ccc4[nH]ncc4c3c3c2CCCC3)cc1
inactive: [1] 10.1% | [2] 24% | [4] 43.3% | [5] 27.3% | [6] 15.8% | [12] 10.9% | [13] 23.5% | [18] 93.2%
active: [3] 8.98% | [7] -80% | [8] 9% | [9] -26% | [10] -24.4% | [11] -15% | [15] 0.026% | [16] 1.22% | [19] 1.47% | [17] -1.99%

C#Cc1ccc(C(=O)NCc2ccc(/C=C/C(=O)c3nccn3C)cc2)cc1
inactive: [1] 87% | [2] 36.4% | [3] 14.8% | [4] 29.3% | [5] 45.1% | [6] 21.6% | [7] 38.1% | [12] 26.9% | [13] 26.8% | [14] 39% | [15] 50.2% | [16] 13.1% | [19] 17.8% | [17] 22.6%
active: [9] 1.15% | [10] 4.33% | [11] 6.86% | [18] 9.5%

COc1c(N2CC3CCCNC3C2)c(F)cc2c(=O)c(C(=O)N/N=C/c3ccc4c(c3)OCO4)cn(C3CC3)c12 (stereo not given)
inactive: [1] 103% | [2] 66.6% | [3] 82.9% | [4] 64.9% | [5] 124% | [6] 85.3% | [8] 31.7% | [9] 59.3% | [11] 60.9% | [12] 54% | [13] 87.3% | [14] 90.5% | [15] 99.7% | [16] 51% | [19] 29.4% | [17] 103% | [18] 63.6%
active: [10] -24.3%

COc1ccc2[nH]cc(/C=N/Nc3nc4ccccc4s3)c2c1
inactive: [1] 80.5% | [2] 50% | [3] 69.6% | [4] 37.4% | [5] 103% | [6] 63.9% | [7] 63.4% | [8] 47.3% | [9] 35.9% | [10] 45.5% | [11] 47.2% | [12] 67.1% | [13] 73.2% | [14] 67.2% | [15] 65.7% | [16] 29.8% | [17] 60.6% | [18] 66%

C=CCn1c(SCC(=O)Nc2ccc(C(=O)/C=C/c3ccc(Cl)cc3)cc2)nnc1-c1c[nH]c2ccccc12
inactive: [1] 88.7% | [2] 56.1% | [3] 71.5% | [4] 47.8% | [5] 103% | [6] 77.6% | [7] 91.4% | [8] 75.3% | [9] 66.4% | [10] 71.1% | [12] 76.1% | [13] 97.3% | [15] 86.7% | [16] 58.1% | [19] 84% | [17] 91.5% | [18] 97.7%
active: [11] 2.66%

CCO/C=N/C1=C(C#N)C(c2ccc(OC)cc2)c2sc3c(CC)cccc3c2O1 (stereo not given)
active: [7] 6.97% | [19] -28.8%
inactive: [1] 41.4% | [2] 47.5% | [3] 43.6% | [4] 48.1% | [5] 69.3% | [20] 50% | [8] 22.4% | [9] 26.8% | [10] 20.1% | [11] 12.7% | [12] 42.9% | [13] 43.5% | [14] 65% | [15] 66.6% | [16] 38.4% | [17] 18.2% | [18] 10.3%

CC/C(=C/c1c(O)cccc1OC)c1ccc2c(OC)cccc2[o+]1
inactive: [1] 107% | [2] 97.9% | [3] 96.9% | [4] 93.5% | [5] 121% | [6] 99.2% | [8] 102% | [9] 104% | [10] 90.4% | [11] 109% | [12] 101% | [13] 106% | [14] 99.7% | [15] 97.8% | [16] 102% | [19] 109% | [17] 107% | [18] 99.7%

Nc1ncc(-c2ccc3ncnc(N4CCc5cc(F)c(Cl)cc54)c3c2)cn1
active: [2] -9.64% | [4] 7.96% | [5] -15% | [7] -80.7% | [9] -20.9% | [11] -14.7% | [16] -11.2% | [17] -12.8%
inactive: [1] 17.1% | [3] 17.9% | [6] 13.4% | [10] 18% | [12] 33.5% | [13] 19.8% | [14] 31.7% | [15] 20.5% | [19] 13.5% | [18] 38.4%

CCc1cccc(NC(=O)CNc2cc(S(=O)(=O)N(C)C)cc(C)c2C)c1
inactive: [1] 102% | [2] 50.7% | [3] 69.4% | [4] 48.5% | [5] 65% | [6] 91.3% | [7] 35.5% | [9] 82.4% | [10] 83.8% | [11] 65.7% | [12] 97.7% | [13] 84.1% | [14] 56.3% | [15] 107% | [16] 74% | [19] 112% | [17] 97.2% | [18] 100%

O=C(NNc1nc2cc(F)c(F)cc2n2cccc12)c1cnccn1
inactive: [1] 46.2% | [2] 17% | [3] 39% | [4] 23.3% | [5] 49.3% | [6] 17.6% | [7] 43.6% | [8] 14.4% | [10] 15.3% | [11] 30.5% | [12] 16.6% | [13] 41.2% | [14] 20.3% | [15] 30.5% | [16] 19.5% | [19] 35.6% | [17] 75.5%
active: [9] 7.98% | [18] 2.66%

COc1ccc(/C=C(/C)c2ccc3ccc(OC)cc3[o+]2)c(O)c1
inactive: [1] 94.3% | [2] 55.8% | [3] 85.5% | [4] 69.4% | [5] 174% | [6] 70.2% | [8] 11.2% | [9] 34.7% | [10] 14.9% | [11] 58.4% | [12] 80.5% | [13] 98.5% | [14] 84.5% | [15] 98.6% | [16] 58% | [19] 35.1% | [17] 98.7% | [18] 45.3%

CN1c2ccccc2Sc2cc(C=C(C#N)C#N)ccc21
inactive: [1] 101% | [2] 93.6% | [3] 92.7% | [4] 95.6% | [5] 111% | [6] 101% | [8] 102% | [9] 84.8% | [10] 105% | [11] 103% | [12] 94.4% | [13] 38% | [14] 105% | [16] 75.6% | [19] 106% | [17] 89.3% | [18] 89.7%
active: [7] -19%

O=C1[C@H]2Cc3c([nH]c4ccccc34)[C@@H](c3ccc(Cl)cc3)N2C(=O)CN1C1CCN(Cc2ccccc2)CC1
inactive: [1] 84.7% | [2] 41.3% | [3] 45.9% | [4] 26.4% | [5] 82.3% | [20] 38% | [7] 74.8% | [8] 43.3% | [9] 27.1% | [10] 10.4% | [11] 17% | [12] 72.7% | [13] 74.8% | [14] 49.1% | [15] 79.7% | [16] 33.5% | [19] 47.7% | [17] 68.1% | [18] 51.3%

COc1ccccc1-n1cc(C#N)c(N)c1C(=O)c1ccc(Cl)cc1
inactive: [1] 78.4% | [2] 86.9% | [3] 90% | [4] 77.4% | [5] 107% | [6] 93% | [7] 57% | [9] 64.2% | [10] 23.5% | [11] 88.3% | [12] 96.7% | [13] 109% | [14] 98.2% | [15] 101% | [16] 78% | [19] 63.7% | [17] 74.6% | [18] 41.1%

C#Cc1nc(C(=O)NCCC(=O)Nc2ccc(NC(=O)c3ccc(/C=C/C(=O)c4nccn4C)cc3)cc2)cs1
inactive: [1] 100% | [2] 65.3% | [3] 14.4% | [4] 30.7% | [5] 69.9% | [20] 38.9% | [7] 90.5% | [9] 19.9% | [12] 22.3% | [13] 50.9% | [14] 61.8% | [15] 86.3% | [17] 86.7% | [18] 49.2%
active: [8] -21.2% | [10] 0.901% | [11] -33% | [16] -25.5% | [19] -11.5%
